# Test results published in the supplement of paper PMC3342239.
# Structures can show the parent of a compound that is named as a salt.
# Test system: Saccharomyces cerevisiae
# Test: fraction of cells in G1 phase (DNA content, flow cytometry); higher = more cells with unreplicated DNA (G1 delay)
# Conditions: temperature: 30 C; YPD; JTY2953 pdr5 snq2 (sensitized); drug added to: cultures diluted from stationary phase; 6-7 h
# How it was run: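 S. cerevisiae in YPD at 30°C was treated with library drugs, with DMSO-only wells as reference. Sensitized JTY2953 cultures diluted 1∶200 from overnight received a final 20 µg/ml and were fixed after 6–7 h; other runs dosed dividing JTY2953 (fixed 6 h later) or BY4741 (4.33 h later). Ethanol-fixed cells were stained with SYTOX Green and 10,000 events read by flow cytometry. G1 fraction is the Dean-Jett-Fox G1 peak area over G1 plus G2/M areas.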
row,SMILES,fraction of cells in G1 phase
1,Cc1[nH]c(=O)c(C#N)cc1-c1ccncc1 [Milrinone] (94.6857 µM),0.482
2,CC(=O)Oc1ccccc1C(=O)O [Acetylsalicylic acid] (111.011 µM),0.49
3,CC1(C)S[C@@H]2[C@H](NC(=O)[C@H](N)c3ccccc3)C(=O)N2[C@H]1C(=O)O [Ampicillin trihydrate] (57.2391 µM),0.497
4,Nc1ccc(O)c(C(=O)O)c1 [5-aminosalicylic acid] (130.601 µM),0.48
5,NC[C@@H]1O[C@H](O[C@H]2[C@@H](O)[C@H](O[C@@H]3[C@@H](O)[C@H](N)C[C@H](N)[C@H]3O[C@H]3O[C@H](CN)[C@@H](O)[C@H](O)[C@H]3N)O[C@@H]2CO)[C@H](N)[C@@H](O)[C@@H]1O [Neomycin sulfate] (32.5386 µM),0.495
6,CCCCCN(CCCCC)C(=O)C(CCC(=O)O)NC(=O)c1ccc(Cl)c(Cl)c1 (centres undefined) [Lorglumide] (43.5334 µM),0.482
7,CCC1=C[C@@H]2CN(C1)Cc1c([nH]c3ccccc13)[C@@](C(=O)OC)(c1cc3c(cc1OC)N(C)[C@H]1[C@@](O)(C(=O)OC)[C@H](OC(C)=O)[C@]4(CC)C=CCN5CC[C@]31[C@@H]54)C2 [Vinorelbine] (25.6755 µM),0.481
8,CN1CCN(c2c(F)cc3c(=O)c(C(=O)O)cn4c3c2SCC4)CC1 [Rufloxacin] (55.0337 µM),0.466
9,COc1ccccc1N1CCN(CC(O)COc2cccc3ccccc23)CC1 (centres undefined) [Naftopidil 2HCl] (50.9551 µM),0.564
